Test in all cases: yeast three-hybrid, YBZ-1, SC-Leu-His + 0.5 mM 3-AT, 4 days
Settings in all cases: tags: N-Gal4 AD-HA kept; label: inside an RPR1-promoter hybrid RNA with tandem MS2 sites; ssRNA

The target of one assay is PUM1 PUF domain R7-VVK (Homo sapiens, UniProt Q14671 828-1176, S1079V;N1080V;E1083K). The essentials:
(§1)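 Each repeat of the Pumilio-1 PUF domain was randomized at its three base-contacting residues, and these libraries were co-expressed from a centromeric plasmid with matching RNA elements in strain YBZ-1. After four days on SC-Leu (input) or SC-Leu-His + 0.5 mM 3-AT (selection), the repeat regions were PCR-amplified and Illumina-sequenced. The interaction score compares variant frequency between input and selection as a log change, computed in log2 with a pseudocount of 1 for absent variants.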

The next assay has as its target PUM1 PUF domain R5-LNA (Homo sapiens, UniProt Q14671 828-1176, C1007L;R1008N;Q1011A). The essentials: as §1
In the next assay the target is PUM1 PUF domain R5-GRV (Homo sapiens, UniProt Q14671 828-1176, C1007G;Q1011V). The essentials:
as §1

The target in the next assay is PUM1 PUF domain R5-HLE (Homo sapiens, UniProt Q14671 828-1176, C1007H;R1008L;Q1011E). The essentials:
as §1

For another assay, the target named is PUM1 PUF domain R4-DWG (Homo sapiens, UniProt Q14671 828-1176, N971D;H972W;Q975G). A digest of the protocol:
as §1

In the next assay the target is T1, PUM1 PUF domain R6-YWL (Homo sapiens, UniProt Q14671 828-1176, N1043Y;Y1044W;Q1047L).
T1 sequence: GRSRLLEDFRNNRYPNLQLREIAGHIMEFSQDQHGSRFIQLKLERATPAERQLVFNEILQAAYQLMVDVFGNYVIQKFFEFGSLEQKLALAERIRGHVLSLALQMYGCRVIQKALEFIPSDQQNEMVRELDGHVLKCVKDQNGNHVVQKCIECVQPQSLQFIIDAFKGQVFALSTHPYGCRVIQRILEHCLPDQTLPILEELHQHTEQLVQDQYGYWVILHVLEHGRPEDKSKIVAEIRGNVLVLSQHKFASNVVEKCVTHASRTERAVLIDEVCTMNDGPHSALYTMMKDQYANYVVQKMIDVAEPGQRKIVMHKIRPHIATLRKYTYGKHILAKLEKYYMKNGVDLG
A digest of the protocol:
as §1

A further assay deals with PUM1 PUF domain R1-RYQ (Homo sapiens, UniProt Q14671 828-1176, S863R;R864Y). The essentials:
as §1

The next assay has as its target PUM1 PUF domain R1-KPL (Homo sapiens, UniProt Q14671 828-1176, S863K;R864P;Q867L). A digest of the protocol: as §1
The next assay has as its target PUM1 PUF domain R1-RPC (Homo sapiens, UniProt Q14671 828-1176, S863R;R864P;Q867C). The essentials:
as §1

The target in a further assay is PUM1 PUF domain R3-EHG (Homo sapiens, UniProt Q14671 828-1176, C935E;R936H;Q939G). The essentials: as §1
The next assay concerns the target PUM1 PUF domain R3-RTV (Homo sapiens, UniProt Q14671 828-1176, C935R;R936T;Q939V). A digest of the protocol: as §1
Another assay deals with PUM1 PUF domain R3-LWC (Homo sapiens, UniProt Q14671 828-1176, C935L;R936W;Q939C). The essentials:
as §1

For another assay, the target named is PUM1 PUF domain R3-YYS (Homo sapiens, UniProt Q14671 828-1176, C935Y;R936Y;Q939S). A digest of the protocol: as §1
Another assay deals with PUM1 PUF domain R3-GPE (Homo sapiens, UniProt Q14671 828-1176, C935G;R936P;Q939E). A digest of the protocol: as §1
Another assay deals with PUM1 PUF domain R2-LWQ (Homo sapiens, UniProt Q14671 828-1176, N899L;Y900W). A digest of the protocol: as §1
The next assay deals with PUM1 PUF domain R2-DRQ (Homo sapiens, UniProt Q14671 828-1176, N899D;Y900R). The essentials: as §1
Another assay deals with PUM1 PUF domain R1-SKR (Homo sapiens, UniProt Q14671 828-1176, R864K;Q867R). A digest of the protocol:
as §1

The next assay concerns the target PUM1 PUF domain R4-HWP (Homo sapiens, UniProt Q14671 828-1176, N971H;H972W;Q975P). A digest of the protocol: as §1
In a further assay the target is PUM1 PUF domain R4-GPT (Homo sapiens, UniProt Q14671 828-1176, N971G;H972P;Q975T). The essentials: as §1
In a further assay the target is PUM1 PUF domain R4-WHG (Homo sapiens, UniProt Q14671 828-1176, N971W;Q975G). A digest of the protocol: as §1

As to “GGCUAGAACUAGUGGAUCCCCCGGCGCCCGGCGGCUCGAGCCCGGGUAAGUUUAAAUAGUCUGCAUGCCGCCGGGCGCCAUGCCUGCAGGUCGACUCUAGAAAACAUG”, the binding signal in the assay with PUM1 PUF domain R7-VVK was 3.27 log2 enrichment (interaction score).

Consider “GGCUAGAACUAGUGGAUCCCCCGGCGCCCGGCGGCUCGAGCCCGGGUAAGUGUUAAUAGUCUGCAUGCCGCCGGGCGCCAUGCCUGCAGGUCGACUCUAGAAAACAUG”, for which the binding signal in the assay with PUM1 PUF domain R5-LNA is 4.02 log2 enrichment (interaction score); with PUM1 PUF domain R5-GRV it was 3.07 log2 enrichment (interaction score); in the assay with PUM1 PUF domain R5-HLE it was 2.54 log2 enrichment (interaction score).

For the sequence “GGCUAGAACUAGUGGAUCCCCCGGCGCCCGGCGGCUCGAGCCCGGGUAAGUGUACAUAGUCUGCAUGCCGCCGGGCGCCAUGCCUGCAGGUCGACUCUAGAAAACAUG”, in the assay with PUM1 PUF domain R4-DWG, the binding signal is 2.61 log2 enrichment (interaction score).

With “GGCUAGAACUAGUGGAUCCCCCGGCGCCCGGCGGCUCGAGCCCGGGUAAGUGAAAAUAGUCUGCAUGCCGCCGGGCGCCAUGCCUGCAGGUCGACUCUAGAAAACAUG”, the binding signal in the assay with PUM1 PUF domain R6-YWL was 7.77 log2 enrichment (interaction score).

As to “GGCUAGAACUAGUGGAUCCCCCGGCGCCCGGCGGCUCGAGCCCGGGUAAGUGUAAAUUGUCUGCAUGCCGCCGGGCGCCAUGCCUGCAGGUCGACUCUAGAAAACAUG”, the binding signal with PUM1 PUF domain R1-RYQ is 4.14 log2 enrichment (interaction score); with PUM1 PUF domain R1-KPL, 3.37 log2 enrichment (interaction score); with PUM1 PUF domain R1-RPC, 1.56 log2 enrichment (interaction score).

“GGCUAGAACUAGUGGAUCCCCCGGCGCCCGGCGGCUCGAGCCCGGGUAAGUGUAAUUAGUCUGCAUGCCGCCGGGCGCCAUGCCUGCAGGUCGACUCUAGAAAACAUG”: the binding signal was 5.05 log2 enrichment (interaction score) with PUM1 PUF domain R3-EHG, 2.72 log2 enrichment (interaction score) with PUM1 PUF domain R3-RTV and 2.16 log2 enrichment (interaction score) in the assay with PUM1 PUF domain R3-LWC.

On to “GGCUAGAACUAGUGGAUCCCCCGGCGCCCGGCGGCUCGAGCCCGGGUAAGUGUCAAUAGUCUGCAUGCCGCCGGGCGCCAUGCCUGCAGGUCGACUCUAGAAAACAUG”, for which the binding signal with PUM1 PUF domain R5-HLE is 0.68 log2 enrichment (interaction score).

On to “GGCUAGAACUAGUGGAUCCCCCGGCGCCCGGCGGCUCGAGCCCGGGUAAGUGUAAGUAGUCUGCAUGCCGCCGGGCGCCAUGCCUGCAGGUCGACUCUAGAAAACAUG”, for which the binding signal is 4.29 log2 enrichment (interaction score) with PUM1 PUF domain R3-EHG, 6.91 log2 enrichment (interaction score) with PUM1 PUF domain R3-YYS, 3.65 log2 enrichment (interaction score) with PUM1 PUF domain R3-LWC and 5.98 log2 enrichment (interaction score) in the assay with PUM1 PUF domain R3-GPE.

On to “GGCUAGAACUAGUGGAUCCCCCGGCGCCCGGCGGCUCGAGCCCGGGUAAGUGUAAAAAGUCUGCAUGCCGCCGGGCGCCAUGCCUGCAGGUCGACUCUAGAAAACAUG”, for which the binding signal in the assay with PUM1 PUF domain R2-LWQ was 8.53 log2 enrichment (interaction score); with PUM1 PUF domain R2-DRQ, 2.96 log2 enrichment (interaction score).

On to “GGCUAGAACUAGUGGAUCCCCCGGCGCCCGGCGGCUCGAGCCCGGGUAAGUGUAAAUCGUCUGCAUGCCGCCGGGCGCCAUGCCUGCAGGUCGACUCUAGAAAACAUG”, for which the binding signal is 3.09 log2 enrichment (interaction score) with PUM1 PUF domain R1-SKR, 5.27 log2 enrichment (interaction score) in the assay with PUM1 PUF domain R1-RYQ, 2.58 log2 enrichment (interaction score) with PUM1 PUF domain R1-KPL and 2.57 log2 enrichment (interaction score) with PUM1 PUF domain R1-RPC.

For the sequence “GGCUAGAACUAGUGGAUCCCCCGGCGCCCGGCGGCUCGAGCCCGGGUAAGUGUGAAUAGUCUGCAUGCCGCCGGGCGCCAUGCCUGCAGGUCGACUCUAGAAAACAUG”, the binding signal with PUM1 PUF domain R5-GRV is 2.53 log2 enrichment (interaction score).

Regarding “GGCUAGAACUAGUGGAUCCCCCGGCGCCCGGCGGCUCGAGCCCGGGUAAGUGUAAAUAGUCUGCAUGCCGCCGGGCGCCAUGCCUGCAGGUCGACUCUAGAAAACAUG”, the binding signal is 1.66 log2 enrichment (interaction score) with PUM1 PUF domain R2-LWQ; 2.53 log2 enrichment (interaction score) with PUM1 PUF domain R3-EHG; 2.21 log2 enrichment (interaction score) with PUM1 PUF domain R1-RYQ; 5.39 log2 enrichment (interaction score) with PUM1 PUF domain R4-DWG; 5.47 log2 enrichment (interaction score) with PUM1 PUF domain R4-HWP; 2.75 log2 enrichment (interaction score) with PUM1 PUF domain R5-GRV. Further, the binding signal with PUM1 PUF domain R4-GPT is 2.42 log2 enrichment (interaction score); in the assay with PUM1 PUF domain R5-HLE, 1.15 log2 enrichment (interaction score).

Turning to “GGCUAGAACUAGUGGAUCCCCCGGCGCCCGGCGGCUCGAGCCCGGGUAAGUGUAUAUAGUCUGCAUGCCGCCGGGCGCCAUGCCUGCAGGUCGACUCUAGAAAACAUG”, the binding signal with PUM1 PUF domain R4-WHG is 3.79 log2 enrichment (interaction score); with PUM1 PUF domain R4-DWG it was 4.56 log2 enrichment (interaction score); with PUM1 PUF domain R4-HWP, 4.4 log2 enrichment (interaction score); with PUM1 PUF domain R4-GPT, 2.14 log2 enrichment (interaction score).

The record behind these values is PMC8384837, “Expanding the binding specificity for RNA recognition by a PUF domain”.
